Experimental data taken from PubChem BioAssay (Tox21).
Several values for one entry are separate records, joined by “and”; a condition that tells them apart may be missing. Equal entries are not always repeated. Results filed as inconclusive are left out. Where a structure was tested more than once in an assay, its records may differ in their call. Activity calls are given as the source filed them. Unless noted, calls follow the shape of the dose curve; as a rule, active = well fitted curve in the direction sought with a large enough effect in the repeat runs; inconclusive = weak or mixed curves; inactive = no such curve, though single readings can be large; an effect the other way counts as inactive or inconclusive.

Experiments:
[1] = qHTS assay to identify small molecule agonists of H2AX (AID 1224845; active = well fitted activation curve with a large enough effect in the signal ratio in the repeat runs, not every such curve was filed as active; the % refers to the signal ratio)
How it was run: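 Wild-type CHO-K1 cells plated overnight, then exposed 3 hr at 37C to compounds at 15 concentrations (0.76% DMSO). Lysed, then HTRF anti-pH2AX(S139)-cryptate/anti-H2AX-d2 detection after 24 hr at room temperature; emissions 665 and 620 nm.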

[2] = qHTS assay to identify small molecule agonists of the hypoxia (HIF-1) signaling pathway (AID 1224846; active = well fitted activation curve with a large enough effect in the signal ratio in the repeat runs, not every such curve was filed as active; the % refers to the signal ratio)
How it was run: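 A low-serum medium (0.5% dialyzed FBS) holding 2,000 HRE-bla ME-180 cells per well is preincubated for 5 hrs, dosed with compounds by pintool, and kept a further 17 hrs at 37C, 5% CO2 before CCF4-AM FRET detection of beta-lactamase.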

[3] = qHTS assay to identify small molecule agonists of H2AX - cell viability counter screen (AID 1224847; calls by dose curve; also: top concentration of the series differs between compounds; nearly all actives have a fitted effect of over 30% in size)
How it was run: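 Cells plated first: CHO-K1, 1000 per well in 10% FBS medium, incubated overnight at 37C. Then 15-point compound titration added (final DMSO 0.76%) for 3 hr. Finally CellTiter-Glo added and luminescence read.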

[4] = qHTS assay to identify small molecule antagonists of the estrogen related receptor (ERR) signaling pathway from Tox21 library (AID 1224848); also: nearly all actives have a fitted effect of over 50% in size
How it was run: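 Cells: ERR line, 2,000/well; 6 h preincubation 37 C/5% CO2. Cpd in DMSO via pin tool; 18 h, 37 C. ONE-Glo, 30 min RT, luminescence.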

[5] = qHTS assay to identify small molecule agonists of the estrogen related receptor (ERR) signaling pathway from Tox21 library (AID 1224849; calls by dose curve; also: nearly all actives have a fitted effect of over 15% in size); details: ERR reporter cell line, ONE-Glo luciferase, 18 h
How it was run: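 Screening used an NTP-provided ERR luciferase cell line. Compounds in DMSO were added 6 h after seeding and left 18 h at 37 C before a 30 min ONE-Glo step and luminescence reading.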

[6] = qHTS RealTime-Glo MT Cell Viability Assay in HepG2 cells - 24 hour (AID 1224867); also: nearly all actives have a fitted effect of over 50% in size
How it was run: (§1)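 HepG2 suspension premixed with RealTime-Glo reagents is plated at 600 cells per well and left 5 h at 37 C/5% CO2. Compounds in DMSO then go in, and bioluminescence reflecting viable cell number is recorded over 40 h.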

[7] = qHTS RealTime-Glo MT Cell Viability Assay in HEK293 cells - 32 hour (AID 1224868); also: nearly all actives have a fitted effect of over 50% in size; also: potency is read from the fitted curve at half-maximal effect
How it was run: (§2)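 Reads taken at 0, 8, 16, 24, 32 and 40 h from the same wells. HEK293 cells (600/well) carried RealTime-Glo reagents from seeding, with compound added after a 5 h settle at 37 C.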

[8] = A CellTox Green Cytotoxicity Assay to monitor cytotoxicity in HEK293 cells - 0 hour (AID 1224869); also: nearly all actives have a fitted effect of over 50% in size
How it was run: (§3)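 Fluorescence intensity, read at 0, 8, 16, 24, 32 and 40 h of compound treatment, reflected dye binding to DNA of dead HEK293 cells; compounds (23 nL, DMSO) were added 5 h after plating cells with reagent.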

[9] = qHTS RealTime-Glo MT Cell Viability Assay in HepG2 cells - 40 hour (AID 1224870); also: nearly all actives have a fitted effect of over 50% in size
How it was run: (§4)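 HepG2 cells mixed with RealTime-Glo MT reagents (NanoLuc plus cell-permeant prosubstrate) were seeded at 600 cells/well, incubated 5 h at 37 C/5% CO2, then pinned with compounds in DMSO; nonlytic luminescence tracked viability during 40 h treatment.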

[10] = A CellTox Green Cytotoxicity Assay to monitor cytotoxicity in HEK293 cells - 40 hour (AID 1224871); also: nearly all actives have a fitted effect of over 45% in size
How it was run: as §3

[11] = qHTS RealTime-Glo MT Cell Viability Assay in HEK293 cells - 16 hour (AID 1224872); also: nearly all actives have a fitted effect of over 50% in size; also: potency is read from the fitted curve at half-maximal effect
How it was run: as §2

[12] = qHTS RealTime-Glo MT Cell Viability Assay in HepG2 cells - 8 hour (AID 1224873); also: nearly all actives have a fitted effect of over 55% in size
How it was run: as §4

[13] = qHTS RealTime-Glo MT Cell Viability Assay in HEK293 cells - 40 hour (AID 1224874); details: RealTime-Glo luminescence; max response: stronger effect = lower value; also: nearly all actives have a fitted effect of over 50% in size; also: potency is read from the fitted curve at half-maximal effect
How it was run: (§5)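 Viable HEK293 cells reduce a cell-permeant prosubstrate; the product diffuses out and is consumed by NanoLuc in the medium to give light. Compounds went in after a 5 h incubation and plates were read over the treatment course.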

[14] = A CellTox Green Cytotoxicity Assay to monitor cytotoxicity in HEK293 cells - 24 hour (AID 1224875); also: nearly all actives have a fitted effect of over 45% in size
How it was run: as §3

[15] = A CellTox Green Cytotoxicity Assay to monitor cytotoxicity in HepG2 cells - 16 hour (AID 1224876); also: nearly all actives have a fitted effect of over 45% in size; also: potency is read from the fitted curve at half-maximal effect
How it was run: (§6)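 Using 1536-well format, dye-containing HepG2 suspension was seeded, allowed 5 h at 37 C/5% CO2, dosed by pintool with compounds, positive and negative controls, and imaged for fluorescence across 40 h.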

[16] = qHTS RealTime-Glo MT Cell Viability Assay in HepG2 cells - 32 hour (AID 1224877); also: nearly all actives have a fitted effect of over 55% in size
How it was run: as §1

[17] = A CellTox Green Cytotoxicity Assay to monitor cytotoxicity in HepG2 cells - 24 hour (AID 1224878); also: nearly all actives have a fitted effect of over 45% in size; also: potency is read from the fitted curve at half-maximal effect
How it was run: as §6

[18] = A CellTox Green Cytotoxicity Assay to monitor cytotoxicity in HepG2 cells - 40 hour (AID 1224879); also: nearly all actives have a fitted effect of over 40% in size; also: potency is read from the fitted curve at half-maximal effect
How it was run: as §6

[19] = qHTS RealTime-Glo MT Cell Viability Assay in HEK293 cells - 0 hour (AID 1224880)
How it was run: as §5

[20] = A CellTox Green Cytotoxicity Assay to monitor cytotoxicity in HEK293 cells - 32 hour (AID 1224881); also: nearly all actives have a fitted effect of over 40% in size
How it was run: as §3
% is scaled to controls: 0 for no effect and ±100 for the full control effect.

C1CCCNCC1
inactive: Potency [1] | outcome [2] | Potency [3] | Potency [4] | activity change, positive = activation ([5]; at 92.4 µM (top of the series)) 1.64% and -2.2% | Potency [6] | Potency [7] | Potency [8] | Potency [9] | Potency [10] | Potency [11] | Potency [12] | max response [13] 6.44% and 0.666% | Potency [14] | Potency [15] | Potency [16] | Potency [17] | Potency [18] | Potency [19] | Potency [20]

CC1(C)[C@@H](O[C@H]2O[C@H](C(=O)O)[C@@H](O)[C@H](O)[C@H]2O[C@@H]2O[C@H](C(=O)O)[C@@H](O)[C@H](O)[C@H]2O)CC[C@]2(C)[C@H]3C(=O)C=C4[C@@H]5C[C@@](C)(C(=O)O)CC[C@]5(C)CC[C@@]4(C)[C@]3(C)CC[C@@H]12
inactive: Potency [1] | outcome [2] | Potency [3] | Potency [4] | activity change, positive = activation ([5]; at 42.5 µM (top of the series)) 2.2% and 1.06% | Potency [6] | Potency [7] | Potency [8] | Potency [9] | Potency [10] | Potency [11] | Potency [12] | max response [13] -4.4% and 0.425% | Potency [14] | Potency [15] | Potency [16] | Potency [17] | Potency [18] | Potency [20]

CCCOCC(C)O (configuration not stated)
inactive: Potency [1] | outcome [2] | Potency [3] | Potency [4] | activity change, positive = activation ([5]; at 92.4 µM (top of the series)) 5.9% and 6.38% | Potency [6] | Potency [8] | Potency [9] | Potency [10] | Potency [11] | Potency [12] | max response [13] 6.7% and -0.928% | Potency [15] | Potency [16] | Potency [17] | Potency [18] | Potency [19] | Potency [20]

CCCCCCCCCCCCCC(=O)O
inactive: Potency [1] | outcome [2] | Potency [3] | Potency [4] | activity change, positive = activation ([5]; at 92.4 µM (top of the series)) -1.8% and -13.1% | Potency [6] | Potency [8] | Potency [9] | Potency [10] | Potency [11] | Potency [12] | max response [13] -22.5% and -9.69% | Potency [14] | Potency [15] | Potency [16] | Potency [17] | Potency [18] | Potency [20]

Brc1ccc(Oc2ccc(Br)cc2)cc1
inactive: Potency [1] | outcome [2] | Potency [3] | Potency [6] | Potency [7] | Potency [8] | Potency [9] | Potency [10] | Potency [11] | Potency [12] | max response [13] -1.97% and -5.7% | Potency [14] | Potency [15] | Potency [16] | Potency [17] | Potency [18] | Potency [19] | Potency [20]

CCCCCCCCC(=O)O
inactive: Potency [1] | outcome [2] | Potency [3] | Potency [6] | Potency [7] | Potency [8] | Potency [9] | Potency [10] | Potency [11] | Potency [12] | max response [13] 1.64% and 2.96% | Potency [14] | Potency [15] | Potency [16] | Potency [17] | Potency [18] | Potency [19] | Potency [20]

COC(=O)CCCCC(=O)OC
inactive: Potency [1] | outcome [2] | Potency [3] | Potency [6] | Potency [7] | Potency [8] | Potency [9] | Potency [10] | Potency [11] | Potency [12] | max response [13] 6.2% and 1.04% | Potency [14] | Potency [15] | Potency [16] | Potency [17] | Potency [18] | Potency [20]

CC(=O)OC[C@H]1O[C@@](COC(C)=O)(O[C@H]2O[C@H](COC(C)=O)[C@@H](OC(C)=O)[C@H](OC(C)=O)[C@H]2OC(C)=O)[C@@H](OC(C)=O)[C@@H]1OC(C)=O
inactive: Potency [1] | outcome [2] | Potency [3] | Potency [6] | Potency [7] | Potency [8] | Potency [9] | Potency [10] | Potency [11] | Potency [12] | max response [13] -0.774% and 5.83% | Potency [14] | Potency [15] | Potency [16] | Potency [17] | Potency [18] | Potency [19] | Potency [20]

CCCCC(CC)COC(=O)c1ccc(C(=O)OCC(CC)CCCC)cc1 (configuration not stated)
inactive: Potency [1] | outcome [2] | Potency [3] | Potency [4] | activity change, positive = activation ([5]; at 92.4 µM (top of the series)) -0.0437% | Potency [6] | Potency [8] | Potency [9] | Potency [10] | Potency [11] | Potency [12] | max response [13] 10.3% and 17.5% | Potency [15] | Potency [16] | Potency [17] | Potency [18] | Potency [20]

Oc1ccc(Cc2ccccc2O)cc1
inactive: Potency [1] | outcome [2] | Potency [3] | Potency [6] | Potency [8] | Potency [9] | Potency [10] | Potency [12] | Potency [14] | Potency [15] | Potency [16] | Potency [17] | Potency [18] | Potency [19] | Potency [20]
active: Potency [7] 19.7 µM | Potency [11] 15.5 µM | Potency [13] 14 µM and 17.4 µM

O=C1C(N(CO)C(=O)NCO)N(CO)C(=O)N1CO (configuration not stated)
inactive: Potency [1] | outcome [2] | Potency [3] | Potency [6] | Potency [7] | Potency [8] | Potency [9] | Potency [10] | Potency [11] | Potency [12] | max response [13] 0.683% and 1.21% | Potency [14] | Potency [15] | Potency [16] | Potency [17] | Potency [18] | Potency [19] | Potency [20]

CO[Si](CCCNCCN)(OC)OC
inactive and 49 µM (active): Potency [15] | Potency [17] | Potency [18]
inactive: Potency [1] | outcome [2] | Potency [3] | Potency [6] | Potency [7] | Potency [8] | Potency [9] | Potency [10] | Potency [11] | Potency [12] | max response [13] 4.43% and -18.7% | Potency [16] | Potency [20]

C[Si](C)(C)N[Si](C)(C)C
inactive: Potency [1] | outcome [2] | Potency [3] | Potency [6] | Potency [7] | Potency [8] | Potency [9] | Potency [10] | Potency [11] | Potency [12] | max response [13] 2.88% and 0.469% | Potency [15] | Potency [16] | Potency [17] | Potency [18] | Potency [19] | Potency [20]
